System: HEK293 WT BDD-FVIII-Gluc
Test: secreted FVIII-Gluc luciferase Z-score vs DMSO control; higher = more FVIII-Gluc secretion
Conditions: 5 µM
Procedure: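 Natural plant-compound library (480 compounds, ST catalogue IDs) screened on HEK293 cells stably expressing WT BDD-FVIII-Gaussia luciferase fusion at 5 µM. Secreted Gluc activity in the medium is given as a Z-score relative to DMSO controls.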

SMILES	secreted FVIII-Gluc luciferase Z-score
CC1CCC2[C@](C)(CO)C(O)CC[C@]2(C)C12CCC(CO)(CCO)O2 (stereo partly specified)	0.9
O=C1CC(c2ccc(O)cc2)Oc2cc(O)cc(O)c21 (stereo unspecified)	-0.524
O=C(O)c1cc(=O)c2ccccc2[nH]1	0.496
Oc1cc2c(cc1O)[C@H]1c3ccc(O)c(O)c3OC[C@@]1(O)C2	0.368
O=C(O)/C=C/c1ccc(O)c(O)c1	-0.126
COc1ccc(-c2coc3ccc(OC4OC(COC(C)=O)C(OC(C)=O)C(OC(C)=O)C4OC(C)=O)cc3c2=O)cc1 (stereo unspecified)	-1.1
C=C1CCC2C(C)(CC[C@@H](O)C2(C)C)C1COc1ccc2ccc(=O)oc2c1 (stereo partly specified)	0.344
COc1cc2ccc(=O)oc2c(O)c1OCC=C(C)C	-0.0513
C=C1CCC2C(C)(CO)C(O)CCC2(C)C1C/C=C1\C(=O)OCC1O (stereo unspecified)	-1.01
O=C(O)C1[C@H]2C[C@H]3c4[nH]c5ccccc5c4CCN3C[C@@H]2CC[C@@H]1O (stereo partly specified)	0.257
OC[C@H]1O[C@@H](O[C@@H]2[C@@H](CO)O[C@](O)(CO)[C@H]2O)[C@H](O)[C@@H](O)[C@H]1O	0.26
OCC1OC(n2cnc3cncnc32)C(O)C1O (stereo unspecified)	-0.247
Nc1ncnc2c1ncn2[C@@H]1O[C@H](CO)[C@@H](O)[C@H]1O	0.566
CC(C)C1=CC2=CCC3C(C)(C(=O)O)CCC[C@]3(C)C2CC1 (stereo partly specified)	0.107
COc1c(C)c2c(c(O)c1C/C=C(\C)CCC(=O)O)C(=O)OC2	-4.24
C[C@H]1O[C@@H](O[C@H]2[C@@H](O)C[C@H](O[C@H]3[C@@H](O)C[C@H](O[C@H]4CC[C@@]5(C)[C@H](CC[C@@H]6[C@@H]5C[C@@H](O)[C@]5(C)[C@@H](C7=CC(=O)OC7)CC[C@]65O)C4)O[C@@H]3C)O[C@@H]2C)C[C@H](O)[C@@H]1O	-4.67

Reference: the supplement of paper PMC12024529
